Screening data: PubChem, several laboratories
CHOP inhibitor: blocks CHOP induction under ER stress; actives 3.8% (n = 220,000); AID 2732; inhibition, % at 10 µM; CHO-K1 CHOP-promoter luciferase, tunicamycin-induced, 15-18 h;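 active = compounds that reduced the stress-induced luciferase reporter signal by more than about 70% of percent inhibition, limit read from the data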
Lmaj promast: reduces viability of Leishmania major promastigotes; AID 1063; resazurin fluorescence viability; actives 9% (n = 200,000); inhibition, % at 10 µM; in the data active = inhibition above about 50%;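 note: promastigotes grown with compound for 44 hours at 28 °C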
Arbovirus anti: antivirals against arbovirus infection; actives 0.37% (n = 200,000); arbovirus infection cell-based antiviral screen; inhibition, % at 10 µM; in the data active = inhibition above about 30%
WT yeast gro inh: growth inhibition of WT yeast, mitochondrial fusion screen; inhibition, % at 10 µM; mitochondrial fusion phenotypic screen, WT strain; AID 1362; actives 2.1% (n = 190,000); in the data active = inhibition above about 58%; tested in S. cerevisiae
Large screens that a line does not name were inactive. Shown are actives, neighbours in structure and some others; about 12% of the full set was active somewhere.

CC(C)NC(=O)NC(=O)COC(=O)c1cccc(OC(F)F)c1	none
O=C(/C=C/c1cccc(Br)c1)N1CCN(c2cccc(C(F)(F)F)c2)CC1	WT yeast gro inh 67
O=C(Nc1nc2c(s1)CCCC2)c1cccnc1	none
O=C(Nc1ccc(Nc2ccccc2)cc1)C(Cl)Cl	none
Cc1ccc(C)c(C(=O)c2c(C)nc3sccn23)c1	none
O=C(CSc1nnc2ccccn12)Nc1cccc(-c2nc3ccccc3s2)c1	CHOP inhibitor 93
O=C(O)/C=C\C(=O)Nc1ccc(F)c(F)c1F	none (no result: Lmaj promast, Arbovirus anti, WT yeast gro inh)
Clc1nnc(N/N=C/c2ccccc2)c2ccccc12	CHOP inhibitor 75.3
OC(COC(c1ccccc1)c1ccccc1)CN1CCN(c2ccccn2)CC1 (centres undefined)	none
Cc1ccc(-c2[nH]nc3c2C(c2ccsc2)C(C#N)=C(N)O3)cc1 (centres undefined)	none
COc1ccccc1C(=O)N(NC(=O)Oc1ccccc1)C(C)(C)C	none
Cc1cc(C)n2ncc(C(=O)NCc3ccccc3)c2n1	Lmaj promast 55
COc1ccc(NC(=O)c2cccs2)cc1NC(=O)c1ccco1	Lmaj promast 52.2
CCOc1ccc(N2C(=O)CC(SC(=NC)Nc3ccc(F)cc3)C2=O)cc1 (centres undefined)	none
Clc1ccc(-c2c(C3=NCCCN3)nnn2-c2ccc(Cl)cc2)cc1	none (no result: Lmaj promast, Arbovirus anti, WT yeast gro inh)
COc1ccc(Br)cc1CNC(=O)Nc1cccs1	Lmaj promast 53.6
CC(c1cccs1)N(Cc1ccco1)C(=S)Nc1ccc(F)c(Cl)c1 (centres undefined)	WT yeast gro inh 78.5
COc1ccc(C(c2nnnn2C(C)(C)C)N2CCN(c3nc4ccccc4s3)CC2)cc1OC (centres undefined)	none
OCCN(Cc1ccccc1)C(=S)Nc1ccc(Cl)cc1Cl	none
COC(=O)C1=C(C(=O)OC)C2(OC1c1ccccc1C)C(=O)c1ccccc1C2=O (centres undefined)	none
Cc1ccc(Sc2ncnc(N)c2[N+](=O)[O-])cc1	none
CCC1C(=O)N=C(SCC(=O)Nc2nc3ccccc3s2)NC1=O (centres undefined)	none
CCOC(=O)c1ccc(N2CCN(c3ccc(F)cc3)CC2)c(NC(=O)Nc2cccc(OC)c2)c1	Lmaj promast 96
O=C(CSc1nc2ncc(Cl)cc2[nH]1)N(Cc1ccccc1)C1CCS(=O)(=O)C1 (centres undefined)	none
O=C(O)c1nnn(-c2cccc(C(F)(F)F)c2)c1-c1ccccc1	none (no result: Lmaj promast, Arbovirus anti, WT yeast gro inh)
CC(NCc1ccncc1)C12CC3CC(CC(C3)C1)C2 (centres undefined)	Lmaj promast 68.5
Clc1ccc(CN2CCC(c3nc4ccc(Cl)cc4[nH]3)CC2)cc1	Lmaj promast 99
COc1ccc(NS(=O)(=O)c2ccc(NC(=O)c3ccc(N(C)S(C)(=O)=O)cc3)cc2)c(OC)c1	Lmaj promast 54
CCOC(=O)C1(Cc2ccccc2C(F)(F)F)CCN(C2CCN(C(C)C)CC2)CC1	Lmaj promast 99
CCOc1ccc(Oc2c(C)oc3cc(O)ccc3c2=O)cc1	none
CCOC(=O)CSc1nc2cc(OCC)ccc2cc1C#N	CHOP inhibitor 92.5
CC(C)CC(=O)N1CCN(c2ccc([N+](=O)[O-])cc2Cl)CC1	none
CCn1c(-c2cc3c(C(F)(F)F)nn(C)c3s2)n[nH]c1=S	none
CCCCC(=O)NC(=S)Nc1cccc(NC(=O)c2ccccc2)c1	Lmaj promast 98
CCOC(=O)Cn1c(S(=O)(=O)Cc2cccc(F)c2)nc(-c2ccccc2)c1-c1ccccc1	Lmaj promast 90
CCN(CC)S(=O)(=O)c1cccc(N=Nc2c(O)c3ccccc3oc2=O)c1	none (no result: Lmaj promast, Arbovirus anti, WT yeast gro inh)
O=C1c2ccccc2C(=O)N1/N=C/c1ccc(O)c(O)c1	CHOP inhibitor 70.1
CCOC(=O)c1sc2nc(CSc3ccccc3)nc(NCCN(C)C)c2c1C	Lmaj promast 93
N#CCCn1cc(/C=N/NC(N)=S)c(-c2ccccc2)n1	none
CCOC(=O)c1cnc2ccc(OC)cc2c1NCc1ccccc1	Lmaj promast 69
CCOC(=O)c1c(C)[nH]c(C(=O)COC(=O)CNC(=O)c2ccc(Cl)cc2Cl)c1C	Lmaj promast 51.5
CCCn1cnc2c(c1=O)c1nc3ccccc3nc1n2CCC1=CCCCC1	CHOP inhibitor 84
COC(=O)c1ccc2nc(C)cc(Nc3ccc(N(C)C)cc3)c2c1	Lmaj promast 67
CCOC(=O)c1c(O)c2c(n(Cc3ccco3)c1=O)CCCC2	Arbovirus anti 31
CCC1(c2ccccc2)NC(=S)N(c2ccc(C)cc2)N1 (centres undefined)	WT yeast gro inh 62
CCOC(=O)CN(C(=O)CSc1nnc2c(n1)[nH]c1ccccc12)c1ccccc1	none
CCCn1cnc2c(c1=O)c1nc3ccccc3nc1n2CCc1ccccc1	CHOP inhibitor 73
Cc1ccc(N=Cc2c(O)n(-c3nccs3)c(=O)c3ccccc23)cc1	none
O=C(Nc1ccc(S(=O)(=O)Nc2ccccc2)cc1)c1ccc(CN2CCOCC2)cc1	Lmaj promast 82.5
Cc1ccc(C(=O)Nc2cccnc2N2CCN(C)CC2)cc1	none
Cc1cc(F)ccc1NCc1cc2c(cc1[N+](=O)[O-])OCO2	none
O=C(COC(=O)c1cnccn1)c1ccc(Cl)cc1	none
O=C(N/N=C/c1cc(Cl)cc(Cl)c1O)c1ccncc1	CHOP inhibitor 75.5 (no result: Lmaj promast, Arbovirus anti, WT yeast gro inh)
CC(C)(C)C1CCC(OCC(O)CN2CCN(c3ccccn3)CC2)CC1 (centres undefined)	Lmaj promast 94
COC(=O)c1cnn(-c2ccc(C)c(C)c2)c1-n1cccc1	Lmaj promast 65
Cc1cc(O)c(/C=N/Nc2ccccc2Cl)c(=O)o1	none
CCOC(=O)Cn1c(S(=O)(=O)Cc2ccc(F)cc2)nc(-c2ccccc2)c1-c1ccccc1	none (no result: WT yeast gro inh)
Cc1[nH]nc2c1C(c1ccsc1C)C(C#N)=C(N)O2 (centres undefined)	Lmaj promast 77
Cc1ccc2nc(-c3ccc(SCC(=O)Nc4nc(C)cs4)nc3)[nH]c2c1	Lmaj promast 53
Cc1cc(C(=O)COC(=O)c2ccc(N)c([N+](=O)[O-])c2)c(C)n1-c1ccc2c(c1)OCO2	Lmaj promast 71
CN1C2C=C3C(C#N)=C(N)C(C#N)(C#N)C(c4ccc(Br)cc4)C3C1CC2 (centres undefined)	Lmaj promast 98
COc1ccc(-c2cc(=O)[nH][nH]2)cc1	Lmaj promast 76
O=C(c1ccc(Cl)cc1)C(Cn1cncn1)C(Sc1ccccc1)c1ccccc1 (centres undefined)	CHOP inhibitor 78, Lmaj promast 92
O=C(/C=C/c1ccccc1)NCCN1CCOCC1	Lmaj promast 63.2
CSCCC(NS(=O)(=O)c1cccs1)C(=O)NCc1ccc(C)cc1 (centres undefined)	none
Cc1nc2sc3c(c2c(=O)o1)CCC3	none
Cn1ccnc1C(=O)c1cc(SCC(=O)N2CCOCC2)nc2ccccc12	none
Cc1cc2nc(-c3ccc(SCC(=O)N4CCOCC4)nc3)[nH]c2cc1C	Lmaj promast 60
OCC1(CCc2ccccc2)CCN(Cc2ccc(OC(F)F)cc2)CC1	Lmaj promast 82.2
